The record followed here is ChEMBL document CHEMBL3988442, “University of Dundee, Small-Polar-MMV Screening Library” (2021).

Common to all, as to design: scale not given: direction of the effect not stated beside the values
Assay [1] addresses Protein translocase subunit SecA (Escherichia coli (strain K12)) (UniProt P10408). Briefly: Assay to Identify E. coli SecA ATPase Inhibitors. It is filed as functional. The note with it: 30 µM.
For assay [2], the target named is T1, Ubiquitin-activating enzyme e1, putative (Leishmania donovani (strain BPK282A1)) (UniProt E9BSI1).
T1 sequence (whole entry): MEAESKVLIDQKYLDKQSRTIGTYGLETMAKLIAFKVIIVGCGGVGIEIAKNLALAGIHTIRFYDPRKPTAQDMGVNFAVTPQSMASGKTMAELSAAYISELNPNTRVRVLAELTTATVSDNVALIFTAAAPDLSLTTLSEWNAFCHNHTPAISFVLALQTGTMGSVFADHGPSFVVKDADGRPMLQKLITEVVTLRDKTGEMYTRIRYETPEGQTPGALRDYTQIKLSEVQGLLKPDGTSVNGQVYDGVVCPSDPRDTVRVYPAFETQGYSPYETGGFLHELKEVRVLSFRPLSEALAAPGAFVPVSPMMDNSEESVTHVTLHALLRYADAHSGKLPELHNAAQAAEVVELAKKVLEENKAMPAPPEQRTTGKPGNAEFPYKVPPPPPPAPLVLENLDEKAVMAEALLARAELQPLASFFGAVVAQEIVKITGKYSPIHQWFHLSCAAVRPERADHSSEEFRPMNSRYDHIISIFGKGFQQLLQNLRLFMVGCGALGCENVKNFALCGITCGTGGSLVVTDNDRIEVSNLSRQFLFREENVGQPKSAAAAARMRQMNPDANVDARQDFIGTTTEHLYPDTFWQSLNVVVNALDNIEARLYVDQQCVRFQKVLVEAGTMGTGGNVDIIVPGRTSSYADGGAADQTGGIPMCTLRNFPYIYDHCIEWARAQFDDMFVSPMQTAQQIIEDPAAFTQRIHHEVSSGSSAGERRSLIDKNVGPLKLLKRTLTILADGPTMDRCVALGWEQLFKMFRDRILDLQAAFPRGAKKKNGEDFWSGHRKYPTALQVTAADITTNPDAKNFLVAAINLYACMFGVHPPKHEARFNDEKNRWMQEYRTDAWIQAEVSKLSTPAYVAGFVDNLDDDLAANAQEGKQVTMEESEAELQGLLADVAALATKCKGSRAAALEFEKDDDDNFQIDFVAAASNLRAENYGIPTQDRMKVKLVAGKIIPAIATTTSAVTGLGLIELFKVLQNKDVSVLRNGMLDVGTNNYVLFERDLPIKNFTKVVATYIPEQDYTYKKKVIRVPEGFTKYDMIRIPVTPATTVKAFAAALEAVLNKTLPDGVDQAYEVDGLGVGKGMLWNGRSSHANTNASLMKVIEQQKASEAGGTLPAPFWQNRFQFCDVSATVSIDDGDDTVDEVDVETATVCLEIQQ
Put plainly: Leishmania donovani Ubiquitin Activating Enzyme (LdE1). It is filed as functional. As to conditions: 30 µM.

The target of assay [3] is T2, Aspartate--tRNA(Asp/Asn) ligase (Mycobacterium tuberculosis (strain ATCC 25618 / H37Rv)) (UniProt P9WFW3). Also: in the data most compounds retested in dose-response had high values.
T2 sequence (whole entry): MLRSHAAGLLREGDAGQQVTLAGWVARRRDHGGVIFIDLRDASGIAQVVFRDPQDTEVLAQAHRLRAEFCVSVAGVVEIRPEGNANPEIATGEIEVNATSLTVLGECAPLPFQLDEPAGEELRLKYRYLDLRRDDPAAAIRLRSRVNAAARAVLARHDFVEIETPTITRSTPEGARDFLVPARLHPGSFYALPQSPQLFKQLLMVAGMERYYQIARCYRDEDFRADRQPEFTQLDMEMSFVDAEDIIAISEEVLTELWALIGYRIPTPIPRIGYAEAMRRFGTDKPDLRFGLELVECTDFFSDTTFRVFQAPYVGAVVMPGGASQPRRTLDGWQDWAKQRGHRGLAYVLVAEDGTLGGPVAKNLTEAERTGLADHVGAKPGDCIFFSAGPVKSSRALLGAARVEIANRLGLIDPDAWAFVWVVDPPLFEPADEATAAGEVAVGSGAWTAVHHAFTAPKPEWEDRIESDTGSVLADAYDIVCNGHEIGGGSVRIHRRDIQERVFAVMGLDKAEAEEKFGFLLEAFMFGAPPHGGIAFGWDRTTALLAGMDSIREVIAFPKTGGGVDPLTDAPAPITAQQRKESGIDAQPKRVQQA
Put plainly: Assay for Asp RNA synthetase-1 from Mycobacterium tuberculosis. It is filed as functional. The note with it: 30 µM.

In assay [4] the target is AMP-activated protein kinase, AMPK (Homo sapiens) (UniProt P54646+O43741+P54619+Q9UGJ0+Q9Y478+Q13131+Q9UGI9). Put plainly: AMP-dependent Kinase enzyme assay. An in vitro enzyme assay that detects ADP turnover that is directly proportional to AMPK activity. This uses naive AMPK that is activated during the assay with MK-8722. The class given is functional. The note with it: 30 µM.

In assay [5] the target is Sialic acid-binding Ig-like lectin 9 (Homo sapiens) (UniProt Q9Y336). Put plainly: Hs-Siglec9 ALPHAscreen SOP 20170721. The note with it: 10 µM. A general note: In Alpha technology, singlet oxygen from a donor bead excites a nearby acceptor bead.
Sialic acid-binding Ig-like lectin 9 (Homo sapiens), sequence (Q9Y336 whole entry): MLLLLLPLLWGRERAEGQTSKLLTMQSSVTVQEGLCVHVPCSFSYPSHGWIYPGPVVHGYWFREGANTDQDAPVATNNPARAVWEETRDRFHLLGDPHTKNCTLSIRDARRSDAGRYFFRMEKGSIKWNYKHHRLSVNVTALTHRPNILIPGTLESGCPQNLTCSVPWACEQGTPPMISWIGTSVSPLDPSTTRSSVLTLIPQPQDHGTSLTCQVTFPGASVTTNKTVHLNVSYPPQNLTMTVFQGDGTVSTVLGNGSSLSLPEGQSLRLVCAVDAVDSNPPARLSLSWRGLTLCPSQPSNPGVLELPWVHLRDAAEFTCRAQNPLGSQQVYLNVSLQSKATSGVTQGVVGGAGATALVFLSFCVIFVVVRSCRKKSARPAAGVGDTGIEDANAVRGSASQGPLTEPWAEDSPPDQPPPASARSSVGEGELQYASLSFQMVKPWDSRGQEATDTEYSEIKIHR
For another assay, the system named is Trypanosoma cruzi. Put plainly: Trypanosoma cruzi phosphomannomutase and mannose-1-phosphate guanylyltransferase assay. The note with it: 10 µM. It is filed as functional.
Assay [6] concerns the target T3, Arginase-2, mitochondrial (Homo sapiens) (UniProt P78540).
T3 sequence (whole entry): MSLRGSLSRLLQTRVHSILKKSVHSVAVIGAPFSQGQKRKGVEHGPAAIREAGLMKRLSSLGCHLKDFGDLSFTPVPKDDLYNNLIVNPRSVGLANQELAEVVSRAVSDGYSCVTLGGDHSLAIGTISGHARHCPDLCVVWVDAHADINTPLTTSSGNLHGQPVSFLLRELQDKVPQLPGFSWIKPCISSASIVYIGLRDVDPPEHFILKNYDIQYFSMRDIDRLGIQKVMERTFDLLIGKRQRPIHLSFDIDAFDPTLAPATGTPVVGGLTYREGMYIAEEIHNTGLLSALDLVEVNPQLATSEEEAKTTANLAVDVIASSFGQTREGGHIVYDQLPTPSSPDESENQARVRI
Briefly: in vitro enzyme assay to detect the production of urea directly proportional to the activity of Arginase II. Also: in the data most compounds retested in dose-response had high values. As to conditions: 33.3 µM. It is filed as functional.

Assay [7] concerns the target T4, Proteasome subunit beta (Trypanosoma cruzi) (UniProt O96673).
T4 sequence (whole entry): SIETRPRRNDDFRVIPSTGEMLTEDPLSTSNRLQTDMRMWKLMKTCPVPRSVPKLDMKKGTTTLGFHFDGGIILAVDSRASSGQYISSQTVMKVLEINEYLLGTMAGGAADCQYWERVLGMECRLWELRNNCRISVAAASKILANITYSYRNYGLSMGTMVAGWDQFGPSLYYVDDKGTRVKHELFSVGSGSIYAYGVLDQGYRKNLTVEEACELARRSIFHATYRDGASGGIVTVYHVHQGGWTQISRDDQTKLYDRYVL
Put plainly: Trypanosoma cruzi proteasome chymotrypsin-like activity (TcProtChymo) assay. Also: in the data most compounds retested in dose-response had high values. It is filed as functional. The note with it: 9.37 µM.

The species named for a further assay is Homo sapiens. Briefly: To identify inhibition of the IFN signalling (Jak-Stat) pathway via expression of an eGFP reporter gene under the control of an IFN-stimulated response element (ISRE) containing MxA promoter. The class given is functional. As to conditions: 30 µM.
Assay [8] addresses Shiga toxin 2 (Escherichia coli O157:H7) (UniProt P09385+P09386). Briefly: E. coli 0.157:H7 Shiga Toxin SOP - stx2 screening assay. It is filed as functional. As to conditions: 30 µM.
Assay [9] addresses T5, Tyrosyl-tRNA synthetase, putative (Trypanosoma cruzi (strain CL Brener)) (UniProt Q4DSP6).
T5 sequence (whole entry): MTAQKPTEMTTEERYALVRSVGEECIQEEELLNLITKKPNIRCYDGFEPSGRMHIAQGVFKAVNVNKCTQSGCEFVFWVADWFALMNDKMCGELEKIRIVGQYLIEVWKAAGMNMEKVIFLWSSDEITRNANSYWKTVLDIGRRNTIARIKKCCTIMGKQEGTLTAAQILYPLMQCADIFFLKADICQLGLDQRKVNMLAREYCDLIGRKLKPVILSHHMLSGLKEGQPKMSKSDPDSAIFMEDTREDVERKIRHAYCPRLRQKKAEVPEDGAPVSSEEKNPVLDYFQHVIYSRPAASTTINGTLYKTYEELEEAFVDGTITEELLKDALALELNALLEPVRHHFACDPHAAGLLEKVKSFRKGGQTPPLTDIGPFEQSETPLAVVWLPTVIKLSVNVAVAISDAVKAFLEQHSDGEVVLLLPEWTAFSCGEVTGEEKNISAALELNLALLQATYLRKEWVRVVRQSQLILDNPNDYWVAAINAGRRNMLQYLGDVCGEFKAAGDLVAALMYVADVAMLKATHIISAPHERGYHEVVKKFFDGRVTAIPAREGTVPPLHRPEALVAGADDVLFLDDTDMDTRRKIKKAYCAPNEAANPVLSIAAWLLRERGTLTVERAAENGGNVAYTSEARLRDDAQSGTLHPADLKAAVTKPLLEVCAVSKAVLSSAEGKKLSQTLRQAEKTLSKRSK
Put plainly: Trypanosoma cruzi tyrosyl tRNA synthetase (TcYRS) _High Tyrosine SOP. Also: in the data most compounds retested in dose-response had high values. The class given is functional. The note with it: 30 µM.

Assay [10] has as its target T5, Tyrosyl-tRNA synthetase, putative (Trypanosoma cruzi (strain CL Brener)). Put plainly: Trypanosoma cruzi tyrosyl tRNA synthetase (TcYRS) SOP. The class given is functional. The note with it: 30 µM.
For assay [11], the target named is Chromo domain-containing protein 1 (Saccharomyces cerevisiae (strain ATCC 204508 / S288c) (Baker's yeast)) (UniProt P32657). Briefly: ScCHD-1 Enzyme Inhibition Assay. Also: in the data most compounds retested in dose-response had high values. The note with it: 30 µM. The class given is functional.
Chromo domain-containing protein 1 (Saccharomyces cerevisiae (strain ATCC 204508 / S288c) (Baker's yeast)), sequence (P32657 whole entry, the tested form may be a part): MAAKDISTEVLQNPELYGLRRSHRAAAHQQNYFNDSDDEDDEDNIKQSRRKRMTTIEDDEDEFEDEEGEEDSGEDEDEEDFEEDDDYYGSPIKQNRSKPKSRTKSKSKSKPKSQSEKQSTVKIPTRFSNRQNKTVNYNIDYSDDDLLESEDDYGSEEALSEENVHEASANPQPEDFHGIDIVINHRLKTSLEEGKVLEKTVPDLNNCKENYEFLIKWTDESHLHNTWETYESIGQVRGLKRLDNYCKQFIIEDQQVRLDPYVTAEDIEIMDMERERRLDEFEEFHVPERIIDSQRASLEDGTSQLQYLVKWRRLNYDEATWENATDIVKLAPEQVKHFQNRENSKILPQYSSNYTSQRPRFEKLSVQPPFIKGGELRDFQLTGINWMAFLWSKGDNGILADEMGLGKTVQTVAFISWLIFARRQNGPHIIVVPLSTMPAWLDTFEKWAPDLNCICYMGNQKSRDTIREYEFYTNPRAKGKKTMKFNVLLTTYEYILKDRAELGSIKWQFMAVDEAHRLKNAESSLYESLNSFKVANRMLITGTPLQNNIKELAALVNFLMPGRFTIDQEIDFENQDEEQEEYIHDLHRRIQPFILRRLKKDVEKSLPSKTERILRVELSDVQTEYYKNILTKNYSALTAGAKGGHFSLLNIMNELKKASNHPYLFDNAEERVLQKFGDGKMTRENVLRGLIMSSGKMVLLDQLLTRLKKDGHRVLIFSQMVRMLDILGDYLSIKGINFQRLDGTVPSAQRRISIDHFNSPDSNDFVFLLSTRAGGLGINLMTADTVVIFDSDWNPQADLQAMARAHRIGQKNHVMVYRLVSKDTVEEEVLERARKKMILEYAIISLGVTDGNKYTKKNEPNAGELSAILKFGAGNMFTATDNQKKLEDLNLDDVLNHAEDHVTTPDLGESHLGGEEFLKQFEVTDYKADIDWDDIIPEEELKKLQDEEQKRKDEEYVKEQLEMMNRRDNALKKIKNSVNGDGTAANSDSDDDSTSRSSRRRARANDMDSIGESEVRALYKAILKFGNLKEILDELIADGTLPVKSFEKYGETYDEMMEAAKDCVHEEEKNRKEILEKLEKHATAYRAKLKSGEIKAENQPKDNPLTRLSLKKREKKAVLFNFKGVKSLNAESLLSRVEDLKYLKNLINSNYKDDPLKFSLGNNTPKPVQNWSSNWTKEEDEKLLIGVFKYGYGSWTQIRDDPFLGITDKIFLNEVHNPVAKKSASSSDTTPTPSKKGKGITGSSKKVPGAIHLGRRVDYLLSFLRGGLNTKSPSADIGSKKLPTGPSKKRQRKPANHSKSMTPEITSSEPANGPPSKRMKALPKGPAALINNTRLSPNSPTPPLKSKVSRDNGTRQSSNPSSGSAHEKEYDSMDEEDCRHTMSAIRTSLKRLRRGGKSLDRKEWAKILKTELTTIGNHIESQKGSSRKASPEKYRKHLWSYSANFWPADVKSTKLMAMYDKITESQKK

For some assays here: Results with a measured potency or affinity are listed apart.

Protein translocase subunit SecA (Escherichia coli (strain K12)), sequence (P10408 whole entry): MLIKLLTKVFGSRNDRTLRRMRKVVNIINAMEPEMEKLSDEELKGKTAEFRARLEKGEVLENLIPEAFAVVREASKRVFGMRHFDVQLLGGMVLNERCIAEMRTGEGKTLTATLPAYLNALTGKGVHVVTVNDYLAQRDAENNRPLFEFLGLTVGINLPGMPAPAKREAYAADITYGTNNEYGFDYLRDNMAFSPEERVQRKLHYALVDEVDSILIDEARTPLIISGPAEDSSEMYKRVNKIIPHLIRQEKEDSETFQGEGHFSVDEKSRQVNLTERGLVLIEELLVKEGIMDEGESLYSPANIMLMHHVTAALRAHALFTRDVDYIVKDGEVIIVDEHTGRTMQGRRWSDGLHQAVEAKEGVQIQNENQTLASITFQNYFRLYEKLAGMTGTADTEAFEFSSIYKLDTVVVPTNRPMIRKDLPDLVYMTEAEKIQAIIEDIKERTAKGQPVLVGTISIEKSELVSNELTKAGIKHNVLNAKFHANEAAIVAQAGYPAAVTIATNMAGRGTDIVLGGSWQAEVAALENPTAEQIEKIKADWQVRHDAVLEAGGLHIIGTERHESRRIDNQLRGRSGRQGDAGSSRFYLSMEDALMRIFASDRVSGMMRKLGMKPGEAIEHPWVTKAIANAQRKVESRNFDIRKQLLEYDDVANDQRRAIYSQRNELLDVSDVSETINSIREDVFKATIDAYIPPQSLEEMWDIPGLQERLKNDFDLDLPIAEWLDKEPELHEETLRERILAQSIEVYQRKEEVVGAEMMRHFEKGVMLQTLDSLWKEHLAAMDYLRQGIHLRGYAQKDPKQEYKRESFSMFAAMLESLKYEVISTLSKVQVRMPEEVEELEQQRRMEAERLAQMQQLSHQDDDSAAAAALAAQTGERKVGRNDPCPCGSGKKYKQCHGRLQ

With `Cc1ccccc1CC(=O)N1CCN(C2CCOC2=O)CC1` (stereo not given), the Percent Effect in assay [1] is -3.96%; in assay [2], 13.5%; in [3], -0.136%; in assay [4] it was -7.8%; in assay [5] it was 2.56%; in the assay with Trypanosoma cruzi, -5.75%. The Percent Effect was -2.81% in assay [6]; 7.03% in assay [7]; 11.9% in the assay listed under Homo sapiens; 23.2% in assay [8]; 10.3% in assay [9]; 16.1% in [10]. In addition, in assay [11], the Percent Effect was -7.37%.
On to `CN1CCCC(Cc2cncc(Br)c2)CC1` (stereo not given), for which the Percent Effect was -3.64% in assay [1]; 1.35% in assay [2]; -6.03% in assay [3]; 13.7% in assay [4]; -1.84% in assay [5]; 5.73% in the assay on Trypanosoma cruzi. Also, the Percent Effect is 0.232% in assay [6]; 9.05% in [7]; -10.1% in the assay filed under Homo sapiens; -7.14% in assay [8]; 20.4% in [9]; 22.1% in assay [10]. Moreover, the Percent Effect in assay [11] is -20.8%.
For the compound `Cc1ccc(N2CCO[C@H]3CN(Cc4cnn(C)c4)C[C@H]32)nn1`, the Percent Effect is -2.13% in [1]; -2.7% in assay [2]; -2.15% in [3]; 0.154% in [4]; -4.13% in [5]; -6.55% in the assay with Trypanosoma cruzi. The Percent Effect in assay [6] was 4.78%; in [7], 18.4%; in the assay listed under Homo sapiens, 0.179%; in assay [8] it was -2.36%; in assay [9], 6.49%; in assay [10], 10.3%. The Percent Effect in assay [11] was 2.29%.
`c1cc(CO[C@@H]2CC[C@H]3[C@H]2OCCN3CC2CCOCC2)ccn1`: the Percent Effect in assay [1] was 1.51%; in assay [2] it was 16.2%; in assay [3], 5.55%; in assay [4], 7.58%; in assay [5] it was -13.8%; in the assay with Trypanosoma cruzi, -4.79%. Further, the Percent Effect in [6] was -0.319%; in assay [7] it was 3.51%; in the assay filed under Homo sapiens, 45.1%; in [8] it was -7.6%; in assay [9], 2.16%; in assay [10], 10.3%. Moreover, in [11], the Percent Effect is -9.05%.
Regarding `COCCN1CCC2(CCCN(c3ncccn3)C2)C1` (stereo not given), the Percent Effect was -2.69% in [1]; 2.67% in assay [2]; -4.34% in [3]; 10.4% in assay [4]; 2.96% in assay [5]; -2.17% with Trypanosoma cruzi. Besides, the Percent Effect in assay [6] is 8.16%; in [7] it was 4.32%; in the assay filed under Homo sapiens it was -7.02%; in assay [8] it was -6.31%; in [9], -1.06%; in assay [10], -3.85%. Further, the Percent Effect in assay [11] was -4.53%.
